PMC4336329 (PLoS ONE, 2015)
Hit rate of the full screen: of about 310,000 compounds, about 14,000 (4.5%) showed an effect of 50% or more. The effect is printed as a negative number. Only a selection was taken, and strong results are over-represented in it overall.

Biological target: human ether-à-go-go-related gene (hERG) potassium channel (human, UniProt Q12809)
Assay: primary screen, population patch clamp on CHO cells stably expressing hERG; higher = less effect of the substance
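Note: peak tail current of the secondary pulse compared with the same well before compound.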

human ether-à-go-go-related gene (hERG) potassium channel, sequence (Q12809 whole entry, looked up): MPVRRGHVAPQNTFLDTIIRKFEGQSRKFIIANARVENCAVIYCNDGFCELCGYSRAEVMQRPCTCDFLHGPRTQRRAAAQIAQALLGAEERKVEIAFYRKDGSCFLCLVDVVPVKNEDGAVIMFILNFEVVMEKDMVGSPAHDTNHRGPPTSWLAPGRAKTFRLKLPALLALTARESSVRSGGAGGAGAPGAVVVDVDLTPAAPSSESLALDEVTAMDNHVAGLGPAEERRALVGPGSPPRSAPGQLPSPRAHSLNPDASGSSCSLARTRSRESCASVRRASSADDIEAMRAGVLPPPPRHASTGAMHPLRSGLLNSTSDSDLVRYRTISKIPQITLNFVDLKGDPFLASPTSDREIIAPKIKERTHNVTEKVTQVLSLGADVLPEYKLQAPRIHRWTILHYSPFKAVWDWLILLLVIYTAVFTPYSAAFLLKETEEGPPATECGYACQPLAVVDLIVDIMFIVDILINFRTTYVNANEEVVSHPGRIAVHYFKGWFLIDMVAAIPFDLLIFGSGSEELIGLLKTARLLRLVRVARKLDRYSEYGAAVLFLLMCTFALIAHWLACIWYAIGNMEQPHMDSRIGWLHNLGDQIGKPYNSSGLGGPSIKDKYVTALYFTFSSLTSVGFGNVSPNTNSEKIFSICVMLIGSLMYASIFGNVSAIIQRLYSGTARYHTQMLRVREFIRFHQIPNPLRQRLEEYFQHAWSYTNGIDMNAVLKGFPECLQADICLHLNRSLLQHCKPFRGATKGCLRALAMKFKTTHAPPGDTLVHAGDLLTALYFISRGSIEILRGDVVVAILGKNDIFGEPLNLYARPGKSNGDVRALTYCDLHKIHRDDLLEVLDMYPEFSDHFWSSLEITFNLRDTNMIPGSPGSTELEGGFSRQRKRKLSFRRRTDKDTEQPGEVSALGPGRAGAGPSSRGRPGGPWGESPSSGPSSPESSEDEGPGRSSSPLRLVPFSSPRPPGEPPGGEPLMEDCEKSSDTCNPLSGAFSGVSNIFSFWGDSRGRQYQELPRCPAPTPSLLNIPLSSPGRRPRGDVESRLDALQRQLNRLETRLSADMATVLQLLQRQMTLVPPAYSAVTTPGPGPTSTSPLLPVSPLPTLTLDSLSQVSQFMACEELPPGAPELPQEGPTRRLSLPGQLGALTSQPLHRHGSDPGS

Q: `CC1CCCC(NC(=O)c2cccc(N3CCCC3=O)c2)C1C` (stereo not drawn) was tested. Which “hERG current change (%, negative = inhibition) at 10uM” value did it give?
A: -13.5%

Q: `CCN(CC(=O)NCc1cccs1)C(=O)c1ccc(-c2cccc(C(F)(F)F)c2)o1` was tested. Which “hERG current change (%, negative = inhibition) at 10uM” value did it give?
A: -82.3%

Q: Which “hERG current change (%, negative = inhibition) at 10uM” value does the source give for `COc1ccc(CNC(=O)c2cccnc2Sc2ccc(C)c(C)c2)cc1` here?
A: 3.63%

Q: With `Cn1c(C(=O)N2CCN(c3nc4ccccc4s3)CC2)cc2sccc21` as the compound, how does the “hERG current change (%, negative = inhibition) at 10uM” value read?
A: -8.35%

Q: How did the “hERG current change (%, negative = inhibition) at 10uM” value turn out when `Cc1ccc(CNC(=O)C2CCN(S(=O)(=O)N3CCCCC3)CC2)cc1` was run?
A: -11.4%

Q: Which “hERG current change (%, negative = inhibition) at 10uM” value does the source give for `COc1cc(Cl)ccc1NC(=O)COc1ccccc1C(=O)N1CCN(c2ccc(O)cc2)CC1` here?
A: -53.9%

Q: For `CCN(CC)C(=O)Cn1cc(C(=O)C(=O)N2CCN(c3ccc([N+](=O)[O-])cc3)CC2)c2ccccc21`, which “hERG current change (%, negative = inhibition) at 10uM” value is on record?
A: -65.8%

Q: With `O=c1[nH]c2ccc(S(=O)(=O)N3CCN(Cc4ccccc4)CC3)cc2[nH]c1=O` as the compound, how does the “hERG current change (%, negative = inhibition) at 10uM” value read?
A: -1.75%

Q: `O=C(NCCN1CCOCC1)c1ccc(Cl)c([N+](=O)[O-])c1` was tested. Which “hERG current change (%, negative = inhibition) at 10uM” value did it give?
A: 16.5%

Q: Which “hERG current change (%, negative = inhibition) at 10uM” value does the source give for `CC1=C(C(=O)Nc2ccccc2)C(c2ccc(O)cc2)N2C(=O)CSC2=N1` (stereo not drawn) here?
A: 3.47%

Q: `O=C(Nc1nnc(SCC(=O)N2CCCCC2)s1)c1cccs1` was tested. Which “hERG current change (%, negative = inhibition) at 10uM” value did it give?
A: 4.86%

Q: With `CC(C)=CCN1CCN(Cc2ccc(C)s2)CC1CCO` (stereo not drawn) as the compound, how does the “hERG current change (%, negative = inhibition) at 10uM” value read?
A: -16.1%

Q: `Nc1nc2ccccc2n1/N=C/c1cccnc1` was tested. Which “hERG current change (%, negative = inhibition) at 10uM” value did it give?
A: 2.44%

Q: `C=CCn1c(SCC(=O)N(C)C2CCS(=O)(=O)C2)nnc1-c1ccccc1` (stereo not drawn) was tested. Which “hERG current change (%, negative = inhibition) at 10uM” value did it give?
A: 16.8%

Q: With `O=C(N/C(=C/C=C\c1ccccc1)C(=O)N1CCOCC1)c1ccc(Br)cc1` as the compound, how does the “hERG current change (%, negative = inhibition) at 10uM” value read?
A: -64.1%

Q: Which “hERG current change (%, negative = inhibition) at 10uM” value does the source give for `CCOC(=O)c1c(CN2CCCCC2)n(C)c2cc(Br)c(O)cc12` here?
A: -68.2%

Q: How did the “hERG current change (%, negative = inhibition) at 10uM” value turn out when `CCCCCCC1/C(=N\NC(=O)c2ccccc2)CCC1C(=O)OC` (stereo not drawn) was run?
A: -43.8%

Q: For `O=C(c1ccccc1F)N1CCN(c2ncccn2)CC1`, which “hERG current change (%, negative = inhibition) at 10uM” value is on record?
A: 3.24%

Q: `CCOC(=O)c1ccc(NC(=O)N(CC)CC)cc1` was tested. Which “hERG current change (%, negative = inhibition) at 10uM” value did it give?
A: 4.46%

Q: Which “hERG current change (%, negative = inhibition) at 10uM” value does the source give for `CN1CCN(S(=O)(=O)c2cccc(C(=O)Nc3sccc3C(N)=O)c2)CC1` here?
A: -75.4%

Q: Which “hERG current change (%, negative = inhibition) at 10uM” value does the source give for `COc1ccc(S(=O)(=O)N2CCN(c3ccc(C)cc3C)CC2)cc1OC` here?
A: 5.72%

Q: With `COc1ccc(CN2CCN(c3ccccn3)CC2)c(OC)c1C.O=C([O-])C(=O)[O-]` as the compound, how does the “hERG current change (%, negative = inhibition) at 10uM” value read?
A: -55.8%

Q: How did the “hERG current change (%, negative = inhibition) at 10uM” value turn out when `CCOc1ccc2nc(NCCNC(=O)CC)c(C#N)cc2c1` was run?
A: -12%

Q: How did the “hERG current change (%, negative = inhibition) at 10uM” value turn out when `COc1ccc(C(CNS(=O)(=O)c2ccc(C)cc2)N2CCN(C)CC2)cc1` (stereo not drawn) was run?
A: -45.2%

Q: Which “hERG current change (%, negative = inhibition) at 10uM” value does the source give for `Cc1c(NC(=O)COC(=O)c2ccc(Br)o2)c(=O)n(-c2ccccc2)n1C` here?
A: 13.8%

Q: Which “hERG current change (%, negative = inhibition) at 10uM” value does the source give for `Cc1ccc(-n2c(SCC(=O)Nc3ccc(Cl)cc3)nc(O)cc2=O)cc1` here?
A: 9.08%

Q: Which “hERG current change (%, negative = inhibition) at 10uM” value does the source give for `COc1ccccc1OCC(=O)[O-].[Na+]` here?
A: 4.6%

Q: Which “hERG current change (%, negative = inhibition) at 10uM” value does the source give for `Cc1ccc(NC(=O)c2cccc(N3C(=O)C4C5C=CC(C5)C4C3=O)c2)cc1C` (stereo not drawn) here?
A: -7.07%

Q: For `Cn1c(-c2ccc3c(c2)OCO3)cnc1NCc1cccc(O)c1.O=C(O)C(=O)O`, which “hERG current change (%, negative = inhibition) at 10uM” value is on record?
A: -23.1%

Q: With `COc1ccc(C(=O)N/C(=C/c2cccnc2)C(=O)N2CCN(C)CC2)cc1OC` as the compound, how does the “hERG current change (%, negative = inhibition) at 10uM” value read?
A: 11.4%

Q: For `CCCCC12CN3CCN(CC(C3)/C1=N\NC(=O)c1ccccc1N)C2`, which “hERG current change (%, negative = inhibition) at 10uM” value is on record?
A: -70.8%

Q: Which “hERG current change (%, negative = inhibition) at 10uM” value does the source give for `CCCC(=O)Nc1ccc(N2CCN(CC)CC2)c(Cl)c1.Cl` here?
A: -47.8%

Q: With `CCn1cc(C(=O)NCCCN2CCC(C)CC2)c(=O)c2cc(S(=O)(=O)N3CCOCC3)ccc21` as the compound, how does the “hERG current change (%, negative = inhibition) at 10uM” value read?
A: -17.1%

Q: Which “hERG current change (%, negative = inhibition) at 10uM” value does the source give for `COC(=O)c1ccccc1S(=O)(=O)N1CCC(C(=O)N2CCC2)CC1` here?
A: 3.96%

Q: How did the “hERG current change (%, negative = inhibition) at 10uM” value turn out when `Cn1c(=O)c2c(nc(SCCN3CCOCC3)n2Cc2ccccc2)n(C)c1=O` was run?
A: -32.5%

Q: With `CCc1cc(Cn2nc(-c3ccccc3)cc2C(=O)NCCOC)on1` as the compound, how does the “hERG current change (%, negative = inhibition) at 10uM” value read?
A: -9.96%

Q: Which “hERG current change (%, negative = inhibition) at 10uM” value does the source give for `COc1ccc(-n2c(Cc3cccn3C)nnc2SCC(=O)NCc2ccco2)cc1` here?
A: -12.9%

Q: For `COc1ccc(C(CNC(=O)C(=O)Nc2ccc3c(c2)OCCO3)N2CCN(C)CC2)cc1` (stereo not drawn), which “hERG current change (%, negative = inhibition) at 10uM” value is on record?
A: -45.1%

Q: For `CN(C)CCNc1nc2c(c(=O)[nH]c(=O)n2C)n1CC(O)COc1ccc(Cl)cc1Cl` (stereo not drawn), which “hERG current change (%, negative = inhibition) at 10uM” value is on record?
A: -55%

Q: For `C[N+]1(C)C2CCC1CC(OC(=O)c1ccco1)C2.[Br-]` (stereo not drawn), which “hERG current change (%, negative = inhibition) at 10uM” value is on record?
A: 7.81%

Q: Which “hERG current change (%, negative = inhibition) at 10uM” value does the source give for `CCN(CC)c1ccc(/C=N/O)cc1` here?
A: 18.3%

Q: For `O=C(Nc1nc2ccccc2n1CCN1CCOCC1)c1ccccc1`, which “hERG current change (%, negative = inhibition) at 10uM” value is on record?
A: -6.69%

Q: How did the “hERG current change (%, negative = inhibition) at 10uM” value turn out when `CCc1nc(SCC(=O)Nc2cccc3ccccc23)[nH]c(=O)c1C` was run?
A: 8.16%

Q: With `O=[N+]([O-])c1ccc(N2CCN(c3ccccc3F)CC2)c(S(=O)(=O)N2CCOCC2)c1` as the compound, how does the “hERG current change (%, negative = inhibition) at 10uM” value read?
A: -5.12%

Q: How did the “hERG current change (%, negative = inhibition) at 10uM” value turn out when `Cc1ccc(NC(=O)COC(=O)Cc2cccs2)cc1S(=O)(=O)N1CCOCC1` was run?
A: -23.5%

Q: For `CCOC(=O)c1sc(N(Cc2ccccc2)C(=O)CSc2nnc(C3CC3)n2N)nc1C`, which “hERG current change (%, negative = inhibition) at 10uM” value is on record?
A: -26.7%

Q: `CC1CCCN(CCOc2ccc(Br)cc2)C1` (stereo not drawn) was tested. Which “hERG current change (%, negative = inhibition) at 10uM” value did it give?
A: -51.3%

Q: For `CCOC(=O)N1CCN(c2ncnc3c2[nH]c2ccc(F)cc23)CC1`, which “hERG current change (%, negative = inhibition) at 10uM” value is on record?
A: -2.67%

Q: For `CCOC(=O)c1sc2nc(C)nc(NCc3ccccc3)c2c1C`, which “hERG current change (%, negative = inhibition) at 10uM” value is on record?
A: 9.35%

Q: Which “hERG current change (%, negative = inhibition) at 10uM” value does the source give for `Cc1cc(-c2ccccc2C(=O)O)on1` here?
A: 17.6%

Q: How did the “hERG current change (%, negative = inhibition) at 10uM” value turn out when `Cc1oc(-c2cccs2)nc1CN1CCN(C(C)C)C(CCO)C1` (stereo not drawn) was run?
A: 4.95%
